Here are results for eight compounds from PubChem BioAssay.

Each structure is given as a SMILES string. Calls of active or inactive are those of the source. Unless noted, how the calls were made is not given here.

The subject of assay [1] is Wnt5a (protein binding on small-molecule microarray). In words: small molecules binding Wnt5a protein – biophysical, small-molecule microarray, 635/667 nm fluorescence, primary screen (AID 1142).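 Further: fluorescence read at 667 nm with signal to noise per printed feature.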 To be noted: 635 nm fluorescence, higher = more signal.
Assay [2] is described as follows: ATP-based viability of Huh7 replicon cells – cell-based, CellTiter-Glo luminescence, basal, 48 h, cytotoxicity control for HCV replication inhibitor project, primary screen (AID 1143).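 Further: Huh7 hepatoma cells carrying a hepatitis C replication reporter with no stimulus; test concentration not given here.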 The following applies: higher = more signal, called active from +8 up or from −8 down. A general note: Replicon systems follow genome replication, usually without infectious particles.

A short description of assay [3]: Pseudomonas biofilm growth suppression – PAO1 strain, BacTiter-Glo luminescence, LB-PBS, primary screen (AID 1144). To be noted: P. aeruginosa PAO1 biofilm, 12 h, higher = more signal.
Assay [4] is described as follows: basal CRE-LacZ reporter activity in PC12 – cell-based, unstimulated, primary screen (AID 1145). To be noted: no forskolin, luminescence, 4.5 h, higher = more signal, called active from +8 up or from −8 down.
The nature of assay [5]: forskolin-driven CRE-LacZ activity in PC12 – cell-based, CRE-LacZ reporter, forskolin-stimulated, primary screen (AID 1146).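 Further: PC12 cells with 6xCRE LacZ reporter stimulated by forskolin 10 µM; beta-galactosidase reporter signal reflecting CREB driven transcription.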 The following applies: luminescence, 4.5 h, higher = more signal, called active from +8 up or from −8 down.
Assay [6] addresses Streptavidin (Streptomyces avidinii) (UniProt P22629). In words: compounds binding control protein streptavidin – biophysical, small-molecule microarray, 635/667 nm fluorescence, artefact control for SMM compound annotation, primary screen (AID 1147).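 Further: signal reflects streptavidin binding to arrayed compounds as a control protein.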 To be noted: higher = more signal.
A short description of assay [7]: probe aInhba binding on compound microarray – biochemical, small-molecule microarray, 635/667 nm fluorescence, primary screen (AID 1148).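 Further: score merges 667nm spot fluorescence with signal-to-noise for antibody binding to printed compounds.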 The following applies: higher = more signal.
The target of assay [8] is Torsin-1A (Homo sapiens) (UniProt O14656). As to the kind of experiment: TOR1A wild-type binding on microarray – cell lysate, small-molecule microarray, lysate, 635/667 nm, primary screen (AID 1149). To be noted: COS7 hTOR1A-WT lysate, 635 nm fluorescence, higher = more signal.
The target is the same in assay [9]. As to the kind of experiment: torsin A mutant lysate binding on microarrays – cell lysate, small-molecule microarray, COS7 lysate, 635/667 nm fluorescence, primary screen (AID 1150).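 Further: score pools 667 nm emission and signal to noise measuring lysate protein binding.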 The following applies: COS7 hTOR1A mutant lysate, 635 nm fluorescence, higher = more signal.
The test system of assay [10] is Sonic hedgehog protein (Shh). In words: Sonic hedgehog microarray binding compounds – biochemical, small-molecule microarray, 635/667 nm fluorescence, primary screen (AID 1151).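 Further: Shh protein binding to compounds spotted on small-molecule microarray slides; score combines spot fluorescence intensity with signal-to-noise across triplicate slides.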 To be noted: 635 nm fluorescence, higher = more signal.
Assay [11] can be described thus: optical density shifts of acrAB sulA E. coli – strain DRC41, OD650, 48 h, E. coli filamentation inducer project, primary screen (AID 1152).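 Further: E. coli MC1000 strain DRC41 lacking acrAB efflux pump and sulA.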 The following applies: higher = more signal, called active from +8 up or from −8 down.
Assay [12] in a line: probe aLefty1 binding on compound microarray – biochemical, small-molecule microarray, 635/667 nm fluorescence, primary screen (AID 1153).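 Further: score merges spot fluorescence with signal-to-noise ratio from the scanned slide images.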 To be noted: higher = more signal.
A short description of assay [13]: plasmodial surface anion channel blockers, osmotic lysis – cell-based, P. falciparum Indochina, OD700, 1 h, primary screen (AID 1154). The following applies: P. falciparum Indochina infected RBC osmotic lysis, higher = more signal, called active from +8 up or from −8 down.
Assay [14] can be described thus: plasmodial surface anion channel blockers, osmotic lysis – cell-based, P. falciparum Indochina, OD700, 2 h, primary screen (AID 1155).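 Further: lysis reports solute entry through the parasite surface anion channel PSAC.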 The following applies: P. falciparum Indochina infected erythrocytes, higher = more signal, called active from +8 up or from −8 down.
A short description of assay [15]: changes in parasitized red cell lysis, either direction – P. falciparum Indochina, OD700, 3 h, PSAC antagonist project, primary screen (AID 1156). To be noted: P. falciparum-infected erythrocytes, osmotic lysis, higher = more signal, called active from +8 up or from −8 down.
Assay [16] in a line: plasmodial surface anion channel blockers, osmotic lysis – cell-based, P. falciparum Indochina, OD700, 18 h, primary screen (AID 1157). The following applies: P. falciparum Indochina infected erythrocytes, osmotic lysis OD700, 18 h; higher = more signal, called active from +8 up or from −8 down.
Assay [17] in a line: S6 kinase pathway phospho-S6 level changes – cell-based, A549, cytoblot, luminescence, serum-stimulated, primary screen (AID 1158).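 Further: serum-stimulated A549 lung adenocarcinoma cells; signal is phosphorylated S6 detected by cytoblot immunostaining with HRP secondary.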 The following applies: 5 h, higher = more signal.
For assay [18], the target named is NADPH oxidase 2 (Homo sapiens) (UniProt P04839). In words: compounds shifting NOX2 Amplex Red fluorescence – cell-based, HEK293-NOX2, PMA-stimulated, NOX inhibitor project, primary screen (AID 1159). Further: test concentration not given here. The following applies: 45 min, higher = more signal, called active from +8 up or from −8 down.
Assay [19] concerns the target NADPH oxidase 4 (Homo sapiens) (UniProt Q9NPH5). In words: compounds shifting NOX4 Amplex Red fluorescence – cell-based, HEK293-NOX4, tetracycline-induced, NOX inhibitor project, primary screen (AID 1160). To be noted: HEK293-NOX4, Amplex Red H2O2 fluorescence, 45 min; higher = more signal, called active from +8 up or from −8 down.
The target of assay [20] is NADPH oxidase 5 (Homo sapiens) (UniProt Q96PH1). In words: compounds shifting NOX5 Amplex Red fluorescence – cell-based, HEK293-NOX5, NOX inhibitor project, primary screen (AID 1161). To be noted: HEK293-NOX5, ionomycin, 45 min, higher = more signal.
Chain of NADPH oxidase 5 (Homo sapiens) (Q96PH1 whole entry, looked up): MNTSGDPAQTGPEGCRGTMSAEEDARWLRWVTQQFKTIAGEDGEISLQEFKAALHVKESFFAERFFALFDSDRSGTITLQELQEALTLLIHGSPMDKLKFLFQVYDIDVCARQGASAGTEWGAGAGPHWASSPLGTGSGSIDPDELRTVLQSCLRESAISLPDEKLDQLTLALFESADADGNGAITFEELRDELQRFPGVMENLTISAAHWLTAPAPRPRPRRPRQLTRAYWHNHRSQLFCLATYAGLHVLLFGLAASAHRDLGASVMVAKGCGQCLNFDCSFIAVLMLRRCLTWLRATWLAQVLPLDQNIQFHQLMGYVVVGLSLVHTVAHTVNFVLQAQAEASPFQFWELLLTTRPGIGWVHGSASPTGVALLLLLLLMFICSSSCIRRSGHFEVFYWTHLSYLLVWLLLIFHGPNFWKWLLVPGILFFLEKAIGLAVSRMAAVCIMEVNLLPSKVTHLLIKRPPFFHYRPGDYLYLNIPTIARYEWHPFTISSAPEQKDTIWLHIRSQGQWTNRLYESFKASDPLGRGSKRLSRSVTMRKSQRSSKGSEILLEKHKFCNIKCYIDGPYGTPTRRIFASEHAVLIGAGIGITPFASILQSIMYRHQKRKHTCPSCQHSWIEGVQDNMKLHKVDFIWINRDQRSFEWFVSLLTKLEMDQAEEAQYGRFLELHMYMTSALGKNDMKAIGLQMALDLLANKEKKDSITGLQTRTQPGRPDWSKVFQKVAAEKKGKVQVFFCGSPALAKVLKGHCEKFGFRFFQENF

Chain of NADPH oxidase 2 (Homo sapiens) (P04839 whole entry, looked up): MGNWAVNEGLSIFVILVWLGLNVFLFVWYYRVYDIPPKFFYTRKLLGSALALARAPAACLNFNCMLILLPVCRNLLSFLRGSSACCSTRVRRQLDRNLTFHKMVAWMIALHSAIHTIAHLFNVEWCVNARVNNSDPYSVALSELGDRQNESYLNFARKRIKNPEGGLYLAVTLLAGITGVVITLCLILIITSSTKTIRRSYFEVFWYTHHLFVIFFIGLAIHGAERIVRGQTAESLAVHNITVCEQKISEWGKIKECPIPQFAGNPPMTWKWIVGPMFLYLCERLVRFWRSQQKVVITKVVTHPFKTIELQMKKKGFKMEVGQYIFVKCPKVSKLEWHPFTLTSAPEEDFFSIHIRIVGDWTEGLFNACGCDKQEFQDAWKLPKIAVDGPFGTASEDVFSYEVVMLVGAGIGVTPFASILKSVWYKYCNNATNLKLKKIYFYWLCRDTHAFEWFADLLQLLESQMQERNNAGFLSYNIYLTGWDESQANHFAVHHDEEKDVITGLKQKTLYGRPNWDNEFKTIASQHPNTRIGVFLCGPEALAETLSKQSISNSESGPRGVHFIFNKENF
Chain of NADPH oxidase 4 (Homo sapiens) (Q9NPH5 whole entry, looked up): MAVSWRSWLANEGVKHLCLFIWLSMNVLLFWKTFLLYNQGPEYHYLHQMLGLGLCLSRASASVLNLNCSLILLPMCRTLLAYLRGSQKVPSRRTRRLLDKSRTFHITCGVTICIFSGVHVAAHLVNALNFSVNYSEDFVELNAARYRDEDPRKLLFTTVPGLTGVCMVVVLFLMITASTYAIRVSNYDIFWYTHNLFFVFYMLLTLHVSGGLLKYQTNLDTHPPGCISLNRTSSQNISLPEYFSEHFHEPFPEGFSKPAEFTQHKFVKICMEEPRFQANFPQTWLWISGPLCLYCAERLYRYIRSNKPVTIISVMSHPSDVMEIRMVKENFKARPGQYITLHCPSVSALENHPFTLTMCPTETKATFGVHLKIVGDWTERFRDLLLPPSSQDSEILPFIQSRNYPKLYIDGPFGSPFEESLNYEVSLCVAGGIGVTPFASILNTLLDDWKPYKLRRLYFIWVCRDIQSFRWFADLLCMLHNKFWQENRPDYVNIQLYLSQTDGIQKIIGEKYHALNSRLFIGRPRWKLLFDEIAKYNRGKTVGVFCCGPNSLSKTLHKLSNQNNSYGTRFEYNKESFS
Chain of Streptavidin (Streptomyces avidinii) (P22629 whole entry, looked up): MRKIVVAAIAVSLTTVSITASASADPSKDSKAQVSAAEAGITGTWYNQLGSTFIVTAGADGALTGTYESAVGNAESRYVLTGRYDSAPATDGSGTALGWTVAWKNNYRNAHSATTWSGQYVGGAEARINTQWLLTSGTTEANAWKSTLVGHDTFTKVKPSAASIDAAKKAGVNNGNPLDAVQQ
Chain of Torsin-1A (Homo sapiens) (O14656 whole entry, looked up): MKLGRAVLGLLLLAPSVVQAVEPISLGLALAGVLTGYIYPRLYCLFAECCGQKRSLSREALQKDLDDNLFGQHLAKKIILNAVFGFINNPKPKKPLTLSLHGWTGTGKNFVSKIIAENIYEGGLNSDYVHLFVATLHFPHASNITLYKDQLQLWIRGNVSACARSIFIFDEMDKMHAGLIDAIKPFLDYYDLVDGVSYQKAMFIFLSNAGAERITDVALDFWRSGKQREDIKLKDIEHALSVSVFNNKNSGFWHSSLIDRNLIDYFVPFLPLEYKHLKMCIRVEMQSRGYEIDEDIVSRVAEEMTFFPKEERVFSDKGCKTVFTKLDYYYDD

`CC(=O)OC[C@H]1O[C@H](CCON=C(C)C)C=C[C@@H]1OC(C)=O`: the composite z-score is 0.0141 in assay [1]; 0.17 in assay [6]; -0.038 in assay [7]; -0.0297 with Torsin-1A (Homo sapiens) [8]; -0.115 in the assay with Torsin-1A (Homo sapiens) [9]; 0.427 in [10]. Further, the composite z-score in assay [12] is -0.0412. Moreover, the z-score in [2] was 0.702 (inactive); in [3] it was 0.249 (inactive); in assay [4], -0.715 (inactive); in [5] it was 0.383 (inactive); in assay [11], -1.66 (inactive); in assay [13], 0.158 (inactive). For the same compound, the z-score in assay [14] is 0.328 (inactive); in assay [15] it was -0.599 (inactive); in [16] it was 0.196 (inactive); in assay [17], -0.71; in assay [18], 0.0813 (inactive); in [19], 0.151 (inactive). In addition, the z-score in assay [20] is -0.227.

As to `O=C1[C@H]2[C@H]3[C@H](O)[C@H](O)CC(=NOCc4ccccc4)[C@@H]3CC[C@H]2C(=O)N1c1cccc(Oc2ccccc2)c1`, the composite z-score in [1] was -0.0001; in assay [6] it was 0.0831; in assay [7] it was -0.024; with Torsin-1A (Homo sapiens) [8] it was 0.186; with Torsin-1A (Homo sapiens) [9], 0.0495; in [10] it was 1.03. This compound showed a composite z-score in assay [12] of 0.082. The z-score was -0.558 (inactive) in [2]; 1.31 (inactive) in [3]; -0.658 (inactive) in assay [4]; 0.0169 (inactive) in [5]; 1.16 (inactive) in [11]; 2.88 (inactive) in assay [13]. Also, the z-score in assay [14] is 1.72 (inactive); in assay [15] it was 1.19 (inactive); in [16] it was 0.845 (inactive); in assay [17], -0.116; in assay [18], -1.11 (inactive); in assay [19] it was 0.735 (inactive). Besides, in assay [20], the z-score is -1.18.

Consider `CCc1cc2c(nc1CC)CCN(CCC(C)=NOC(C)CN1CCCCc3nc(C)c(C)cc31)C2` (stereo not given), for which the composite z-score worked out at 0.393 in assay [1]; 0.88 in assay [6]; 0.0713 in assay [7]; 2.23 with Torsin-1A (Homo sapiens) [8]; 1.08 with Torsin-1A (Homo sapiens) [9]; 1.58 in [10]. Moreover, in assay [12], the composite z-score was determined as 0.131. Besides, the z-score is -3.02 (inactive) in assay [2]; 0.227 (inactive) in assay [3]; 2.08 (inactive) in assay [4]; 0.633 (inactive) in [5]; -1.74 (inactive) in assay [11]; 5.84 (inactive) in assay [13]. Besides, the z-score was 0.499 (inactive) in assay [14]; 1.54 (inactive) in assay [15]; 0.539 (inactive) in [16]; -0.408 in [17]; -3.06 (inactive) in [18]; -3.1 (inactive) in assay [19]. The z-score in assay [20] is -2.84.

As for `CCCNC(=O)OC[C@H]1O[C@H](CCON=C[C@@H](C)[C@H](OCc2ccccc2)C(C)C)C=C[C@@H]1Oc1ccc(OC)cc1`, the composite z-score was -0.146 in assay [1]; -0.19 in assay [6]; -0.104 in [7]; -0.0998 in the assay with Torsin-1A (Homo sapiens) [8]; 0.733 with Torsin-1A (Homo sapiens) [9]; 0.0021 in assay [10]. Besides, the composite z-score in assay [12] is -0.105. Moreover, the z-score in assay [2] is -1.1 (inactive); in [3] it was -0.107 (inactive); in assay [4] it was 1.28 (inactive); in [5], -0.0248 (inactive); in assay [11], -0.103 (inactive); in [13] it was 1.77 (inactive). Further, the z-score in [14] was -1.58 (inactive); in assay [15], 0.141 (inactive); in assay [16] it was -2.55 (inactive); in assay [17], 2.11; in [18] it was -1.7 (inactive); in [19] it was 0.368 (inactive). Besides, the z-score in assay [20] is -0.574.

In the case of `CCN1C(=O)[C@H]2[C@H]3[C@H](O)[C@H](O)CC(=NO[C@@H]4O[C@H](COC(C)=O)[C@@H](OC(C)=O)[C@H](OC(C)=O)[C@H]4OC(C)=O)[C@@H]3CC[C@H]2C1=O`, the composite z-score in assay [1] was 0.352; in assay [6], 0.0251; in assay [7], -0.0221; with Torsin-1A (Homo sapiens) [8], 0.331; with Torsin-1A (Homo sapiens) [9] it was 0.0248; in assay [10], 1.03. The compound further yielded a composite z-score in assay [12] of 0.227. Also, the z-score is 0.772 (inactive) in assay [2]; 1.22 (inactive) in assay [3]; -0.882 (inactive) in [4]; 0.171 (inactive) in assay [5]; 0.59 (inactive) in [11]; 0.202 (inactive) in assay [13]. Besides, the z-score in [14] was 0.195 (inactive); in assay [15] it was -0.519 (inactive); in assay [16], 0.319 (inactive); in assay [17] it was -0.639; in assay [18], 0.357 (inactive); in [19], 0.722 (inactive). Besides, the z-score in [20] was -0.0344.

Turning to `CC(C)(C)N1C(=O)[C@H]2[C@H]3[C@H](O)[C@H](O)CC(=NNC(=O)OCc4ccccc4)[C@H]3CC[C@H]2C1=O`, the composite z-score is 0.0281 in assay [1]; -0.107 in assay [6]; 0.125 in assay [7]; 0.436 with Torsin-1A (Homo sapiens) [8]; 0.591 in the assay with Torsin-1A (Homo sapiens) [9]; 0.897 in assay [10]. In addition, in [12], the composite z-score is -0.0966. Also, the z-score in [2] is -3.97 (inactive); in assay [3], -0.497 (inactive); in assay [4], 1.34 (inactive); in assay [5], 0.549 (inactive); in [11], -1.57 (inactive); in assay [13] it was 0.988 (inactive). Further, the z-score in assay [14] was -0.0262 (inactive); in [15], 0.374 (inactive); in assay [16] it was -1.13 (inactive); in [17], 0.827; in [18] it was -1.18 (inactive); in [19], -0.074 (inactive). In [20], the z-score is -1.11.

As to `C=C(C)C(=O)OC[C@H]1CN2[C@@H](CC[C@@H](C)[C@@H]2c2ccc(Br)cc2)C(=O)O1`, the composite z-score was -0.219 in assay [1]; 0.0906 in assay [6]; -0.154 in assay [7]; 0.334 with Torsin-1A (Homo sapiens) [8]; 0.0188 with Torsin-1A (Homo sapiens) [9]; 0.0827 in assay [10]. Further, in assay [12], the composite z-score was -0.143. Moreover, the z-score is 0.411 (inactive) in assay [2]; -0.694 (inactive) in [3]; -0.654 (inactive) in assay [4]; -0.777 (inactive) in assay [5]; -1.41 (inactive) in [11]; 3.08 (inactive) in assay [13]. Further, the z-score in [14] is -0.0269 (inactive); in assay [15] it was -0.691 (inactive); in [16], -0.196 (inactive); in assay [17], 0.861; in [18], -1.81 (inactive); in assay [19], 0.0898 (inactive). In assay [20], the z-score was -1.61.

`OC[C@H]1O[C@H](C#Cc2ccccc2)C=C[C@@H]1O`: the composite z-score in assay [1] is 0.0146; in assay [6], 0.431; in assay [7], 0.0227; with Torsin-1A (Homo sapiens) [8] it was -0.339; with Torsin-1A (Homo sapiens) [9] it was 0.141; in assay [10], 0.363. In [12], the composite z-score is -0.425. Besides, the z-score is -0.574 (inactive) in [2]; -0.385 (inactive) in assay [3]; -1.07 (inactive) in assay [4]; 0.186 (inactive) in [5]; 0.402 (inactive) in assay [11]; 1.74 (inactive) in assay [13]. Further, the z-score was 0.803 (inactive) in [14]; 0.802 (inactive) in assay [15]; 0.784 (inactive) in [16]; -0.0359 in assay [17]; -0.178 (inactive) in assay [18]; 0.662 (inactive) in assay [19]. For the same compound, the z-score in [20] turned out to be 1.33.
